Screening data as filed in PubChem.
TRHR ag: agonists of human TRH receptor; TRHR cells, calcium flux fluo-8, FDSS agonist mode; P34981; 360,000 tested, 0.18% active; activation, % at 2 µM; in the data active = activation above about 30%
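TRHR-expressing cells, plated overnight in medium with 10% serum, were loaded with fluo-8 calcium dye at room temperature. After a 10 s baseline, library compound was pin-added and calcium release was recorded kinetically (ex 480/em 530) as agonist response.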
GLP-1R inv ag: inverse agonists of human GLP-1 receptor; P43220; HEK293 GLP-1R CRE-luciferase, luminescence, 24 h; GLP-1R form is constitutively active; Potency, µM (top dose mostly 38.3 µM), actives largely listed as inhibitors; 410,000 tested, 1.6% active; AID 624417; note: nearly all actives have a fitted effect of over 55% in size
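Seeding at 200 cells/uL, 12 h culture, 24 hr compound treatment, then luciferase reagent and a luminescence read; cells are HEK293 stably expressing a constitutively active GLP-1R plus cAMP-responsive luciferase.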
GLP1R cytotox: cytotoxic in the GLP-1 receptor inverse agonist counter-screen; HEK293 cAMP-luciferase reporter cells, luminescence, 24 h; Potency, µM (titrated, usually from 38.3 µM), most hits filed as inhibitors; 410,000 tested, 0.13% active;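 note: loss of luciferase light is scored as toxicity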
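1536-well qHTS counterscreen of the MLSMR; 200 cells/uL, 12 h pre-incubation, 23 nL cpd, 24 h at 37 deg C 5% CO2, luciferase detection reagent, 12 min RT, luminescence. Inhibition = undesired.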
TRHR PAM: allosterically enhances the human TRH receptor. P34981. TRHR cells, fluo-8 calcium fluorescence, EC20 TRH enhancement. AID 493056. 360,000 tested, 0.66% active. enhancement, % at 2 µM; in the data active = enhancement above about 30%
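TRHR-expressing cells loaded with fluo-8 calcium dye were read kinetically (ex 480/em 530) during compound addition, then stimulated with an EC20 of TRH (10 nM final). Enhancement of the Gq-mediated intracellular calcium response was scored.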
GLP1R ag: activates the human GLP-1 receptor | P43220 | HEK293 GLP-1R CRE-luciferase, luminescence, 4-6 h; cells express a hypersensitive GLP-1R form | Potency, µM (doses to about 45.6 µM), usual class: activators | 380,000 tested, 0.007% active | AID 624172
PTHR1 agonist: activates the human parathyroid hormone receptor PTHR1; 410,000 tested, 0.075% active; HEK293 GP2 PTHR1 cells, GloSensor cAMP luminescence, 1 h; Potency, µM (highest dose often 115 µM), actives largely listed as activators; note: nearly all actives have a fitted effect of over 55% in size
Target sequence (Q03431 whole entry, looked up): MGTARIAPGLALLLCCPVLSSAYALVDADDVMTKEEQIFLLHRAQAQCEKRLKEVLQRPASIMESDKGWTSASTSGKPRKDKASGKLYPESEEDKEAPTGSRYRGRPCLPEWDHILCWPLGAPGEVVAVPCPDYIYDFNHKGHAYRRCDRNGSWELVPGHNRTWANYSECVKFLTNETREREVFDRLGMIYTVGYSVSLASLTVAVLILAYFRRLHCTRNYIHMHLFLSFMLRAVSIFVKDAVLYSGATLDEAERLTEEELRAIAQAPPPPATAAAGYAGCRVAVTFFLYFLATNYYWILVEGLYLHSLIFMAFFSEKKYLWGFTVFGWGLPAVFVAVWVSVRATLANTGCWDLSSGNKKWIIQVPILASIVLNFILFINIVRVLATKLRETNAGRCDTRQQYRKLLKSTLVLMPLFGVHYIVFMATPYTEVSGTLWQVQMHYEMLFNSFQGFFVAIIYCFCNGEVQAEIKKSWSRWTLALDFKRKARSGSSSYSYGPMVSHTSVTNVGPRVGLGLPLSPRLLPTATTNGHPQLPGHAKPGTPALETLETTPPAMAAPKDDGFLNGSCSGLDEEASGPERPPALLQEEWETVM
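HEK-293-derived GP2 cells expressing PTHR1 and a GloSensor cAMP reporter, 3,000/well, plated overnight, given luciferin plus IBMX (each 0.5 mM as added) for 1 h at 37 °C, then compound for 1 h at 37 °C. Luminescence was read after 15 min at room temperature.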
Hits are given with their value; i = inactive; ? = inconclusive; nt = no result given; [ ] = remark or other dose. Compounds with a hit are over-represented: about 2.4% of the library has one in this group of screens. Unless noted, calls come from the whole dose curve; as a rule, active = well fitted curve in the direction sought with a large enough effect; inconclusive = small, poorly fitted or top-dose-only effect, or another doubt; inactive = no such curve, though single readings can be large; an effect the other way counts as inactive or inconclusive.

SMILES | TRHR ag | GLP-1R inv ag | GLP1R cytotox | TRHR PAM | GLP1R ag | PTHR1 agonist
N#Cc1ccccc1NC(=O)CSC1=Nc2ccccc2C2CC=NN12 (configuration not stated) | i | ? | ? | i | i | i
Cc1ccc(NC(=O)CSc2nc(C)c(C)c(C)n2)cc1S(=O)(=O)N1CCOCC1 | nt | i | i | nt | i | i
COc1cccc(NC(=O)CSc2nc3c(sc4ccccc43)c(=O)n2CCCN2CCCC2)c1 | i | 10µM | ? | i | i | ?
O=C(COc1ccccc1-c1ccccc1)N/N=C/c1ccncc1 | i | ? | i | i | i | i
CCOc1cc(N2CCOCC2)c(OCC)cc1NC(=O)CC12CC3CC(CC(C3)C1)C2 | i | 1µM | i | i | i | i
CN(C)C(=O)C(OC(=O)c1ccc2ccccc2n1)c1ccccc1 (configuration not stated) | i | i | i | i | i | i
Fc1ccc(Nc2nc(Nc3ccc(F)cc3)nc(N3CCOCC3)n2)cc1 | i | ? | i | i | nt | i
O=C(CSc1nc2c([nH]c3ccccc32)c(=O)n1-c1ccc(Cl)cc1)c1ccccc1 | i | i | i | i | i | i
Cc1cccc(OCC(=O)NC2CCCc3ccccc32)c1C (configuration not stated) | i | 2µM | i | i | i | i
Cc1ccc(C2/C(=C(\O)c3c(C)nc4ccccn34)C(=O)C(=O)N2CCN(C)C)o1 (configuration not stated) | i | i | i | i | i | i
Cc1cc(C)cc(NC(=O)Nc2cc(S(=O)(=O)N(C)C)ccc2C)c1 | i | 10µM | i | i | i | i
CO/N=C\CC(=O)Nc1ccc(Cl)c(Cl)c1 | i | 3.2µM | i | i | i | i
CC(C)CN1C(=O)c2ccc(NC(=O)c3cccs3)cc2C1=O | i | i | i | 37.6 | i | i
COC(=O)[C@@]12C[C@@H](CC(=O)NCC34CC5CC(CC(C5)C3)C4)C(=O)N(Cc3ccco3)C1=CCC(C)(C)C2 | nt | 10µM | i | nt | nt | i
CCn1c(SCC(=O)Nc2ccc(OC)cc2)nnc1-c1ccco1 | i | i | i | i | i | i
COc1cccc(/C=N/NC(=O)c2cc(-c3ccccn3)nc3ccccc23)c1O | i | 5µM | i | i | i | i
CCOC(=O)c1ccc(NC(=S)N(CCCN2CCCC2)Cc2cccs2)cc1 | i | 2.82µM | ? | i | i | i
CCC(=O)N1CCCC(C(=O)c2ccc(-c3ccccc3)cc2)C1 (configuration not stated) | i | ? | i | i | i | i
O=C(CSc1nnc(CNC(=O)c2ccc(F)cc2)o1)Nc1nccs1 | i | i | i | i | i | i
COc1cccc(/C=C2\SC(=S)N(CCC(=O)Nc3ccc(O)cc3)C2=O)c1 | i | ? | i | i | i | i
CCNc1nc(SCC(=O)Nc2ccccc2)nc(N2CCOCC2)n1 | i | i | i | i | i | i
CN1CCN(S(=O)(=O)c2cccc(C(=O)N(C)Cc3cccs3)c2)CC1 | i | i | i | i | i | i
Cc1cc(C)cc(NC(=S)N=Nc2c(O)n(C)c3ccc(S(=O)(=O)N4CCOCC4)cc23)c1 | i | ? | ? | i | i | i
CN(C)c1ccc(C(=S)N2CCN(Cc3ccccc3)CC2)cc1 | i | 11µM | i | i | i | i
C=C(C1=CCN(S(=O)C(C)(C)C)[C@H]1CCO)c1ccccc1 (some centres not stated) | nt | 11.2µM | i | nt | i | i
SMILES | TRHR ag | GLP-1R inv ag | GLP1R cytotox | TRHR PAM | GLP1R ag | PTHR1 agonist
CCc1nn2cc(-c3ccccc3)nc2s1 | i | 5.6µM | i | i | i | i
CCCCN1C[C@H](CSC)[C@@H](CC(=O)Nc2ccc(Br)cc2)C1=O | nt | ? | i | nt | i | i
OCC1(Cc2cccc(Cl)c2)CCCN(Cc2ccc(F)c(F)c2)C1 (configuration not stated) | i | 10µM | i | i | i | i
CCOc1ccc(NC(=O)Cc2ccc(S(=O)(=O)N3CCOCC3)s2)cc1OCC | i | i | i | i | i | i
Cc1ccccc1S(=O)Cc1ccc(C(=O)NC2CC2)o1 (configuration not stated) | i | i | i | i | i | i
O=C1CC(N(CCc2ccccc2)C(=S)Nc2ccccc2)C(=O)N1c1ccc(Br)cc1 (configuration not stated) | i | ? | ? | i | i | i
C/C(CCc1ccccc1)=N\NC(=O)C1C2CCCCC21 (configuration not stated) | i | i | i | i | i | i
Cc1ccc(C)c(NC(=O)Cn2c(=O)n(Cc3ccco3)c(=O)c3ccc(C(=O)NC4CCCC4)cc32)c1 | i | i | i | i | i | i
N=c1sccn1CC(=O)Nc1cccc(S(N)(=O)=O)c1 | i | i | i | i | i | i
Cc1ccc(OCCNC(=O)c2ccc(C)cc2)cc1 | i | ? | i | i | i | i
CCN(CC)CCCNc1ncnc2scc(-c3ccc(F)cc3)c12 | i | 7.1µM | i | i | i | i
COC(=O)[C@@]12C[C@@H](CC(=O)NCc3cccs3)C(=O)N(Cc3cccc4ccccc34)C1=CCC(C)(C)C2 | nt | 11µM | i | nt | nt | i
O=c1c2ccccc2sc2c(CO)ccc(NCCN3CCCCC3)c12 | nt | 10µM | 7.94µM | nt | i | i
COc1ccc(S(=O)(=O)c2c(C(=O)c3ccc(C)c(C)c3)cnc3ccc(F)cc23)cc1 | i | ? | i | i | nt | i
CCC(Cc1ccccc1)NC(=O)Cn1cccc1C(=O)c1ccccc1 (configuration not stated) | i | ? | ? | i | i | i
Cc1ccc(-n2nnnc2SCCNS(=O)(=O)c2ccccc2)cc1C | i | 11µM | i | i | i | i
Cc1cc(C(O)c2ncc(-c3ccccc3Cl)[nH]2)ccc1F (configuration not stated) | nt | i | i | nt | i | i
C=C1C(=O)O[C@@H]2[C@H]1CC[C@H](C)[C@]1(O)CCC(=O)[C@@]21C | i | 8.9µM | ? | i | i | i
COc1ccc(NC(=O)CSC2CCCCC2)cc1 | i | i | i | i | i | i
CCc1nc2ccccc2n1CCCCOc1ccc(C)cc1 | i | 10µM | i | i | nt | i
CCCC1=NN2C(=N)/C(=C\c3ccc(OCCOc4ccc(NC(C)=O)cc4)c(OC)c3)C(=O)N=C2S1 | i | i | i | 30.6 | i | i
COc1ccc(CN(C(=O)c2snc(C(N)=O)c2N)C(C(=O)NC2CCCC2)c2cc(OC)ccc2OC)cc1 (configuration not stated) | i | i | ? | 34 | i | i
O=C(CNc1cccc(S(=O)(=O)N2CCCC2)c1)Nc1cccc(F)c1 | i | ? | i | i | i | i
CN(CC(=O)Nc1ccc(Cl)c(C(F)(F)F)c1)C(=O)C1(c2ccccc2)CC1 | i | ? | i | i | i | i
O=S(=O)(c1ccccc1)C1CON(Cc2ccccc2)C1c1ccccc1 (configuration not stated) | i | i | i | i | i | i
CCn1ncc(Cl)c1C(=O)NC(=S)Nc1ccccc1Br | i | ? | ? | i | i | i
